Most compounds without a hit are left out; they make up all but 2.5% or so of the library.
Cruzain inh Det – qHTS Assay for Promiscuous and Specific Inhibitors of Cruzain (with detergent) | 200,000 compounds, 0.43% hits | purified cruzain, Z-FR-AMC fluorescence, 0.01% Triton | Potency, µM, without a hit: max response, negative = inhibition, actives largely listed as inhibitors | Cruzipain (Trypanosoma cruzi), P25779;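 note: plate controls were neutral wells for no effect and buffer without enzyme for full effect; nearly all actives have a fitted effect of over 40% in size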
Target sequence (P25779 123-467 limits assumed): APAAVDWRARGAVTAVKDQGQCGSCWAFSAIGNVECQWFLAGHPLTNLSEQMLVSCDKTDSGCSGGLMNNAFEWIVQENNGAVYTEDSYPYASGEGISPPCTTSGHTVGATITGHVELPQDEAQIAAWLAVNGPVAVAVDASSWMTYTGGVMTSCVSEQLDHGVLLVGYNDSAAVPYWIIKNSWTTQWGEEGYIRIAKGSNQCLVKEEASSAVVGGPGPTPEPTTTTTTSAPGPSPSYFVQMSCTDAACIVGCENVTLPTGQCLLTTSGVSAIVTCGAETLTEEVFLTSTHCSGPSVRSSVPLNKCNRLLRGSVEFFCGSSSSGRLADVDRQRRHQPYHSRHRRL
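Purified cruzain (1.5 nM final) was preincubated with compounds for 15 min at room temperature in 100 mM sodium acetate pH 5.5, 5 mM DTT, 0.01% Triton X-100. Reaction started with 2 uM Z-FR-AMC; AMC fluorescence change over 60 s gave activity.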
Cruzain inh noDet – qHTS Assay for Promiscuous and Specific Inhibitors of Cruzain (without detergent) | Cruzipain (Trypanosoma cruzi), P25779 | purified cruzain, Z-FR-AMC fluorescence, no detergent | Potency, µM, for inactives: max response, negative = inhibition, hits mostly inhibitors | 200,000 compounds, 2.3% hits | AID 1476, 2009;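 note: plate controls were enzyme without inhibitor for no effect and buffer without enzyme for full effect; nearly all actives have a fitted effect of over 40% in size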
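Detergent-free condition (0.00005% Triton X-100) in acetate buffer pH 5.5 with DTT. 1.5 nM enzyme and compound were pre-mixed 15 min, then 2 uM Z-FR-AMC substrate added; reaction progress from fluorescence change between first and third reads (60 s).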
An asterisk follows results filed as active; u = inconclusive. Calls come from the whole dose curve; as a rule, active = well fitted curve in the direction sought with a large enough effect; inconclusive = small, poorly fitted or top-dose-only effect, or another doubt; inactive = no such curve, though single readings can be large; an effect the other way counts as inactive or inconclusive. Potency is the fitted concentration of half-maximal effect.

SMILES	Cruzain inh Det	Cruzain inh noDet
O=C1c2oc3ccc(F)cc3c(=O)c2C(c2cccc([N+](=O)[O-])c2)N1CCCN1CCOCC1 (configuration not stated)	-5.5%	-9.5%
Cc1cc(C)c(NC(=O)CCS(=O)(=O)c2cc3c(cc2Cl)NC(=O)CO3)c(C)c1	-2.1%	-1.2%
COc1ccc(/C=C2\SC(=O)N=C2N)cc1	0.3%	31.6µM*
COC(=O)c1ccc(NC(=O)c2cc(S(=O)(=O)N3CCc4ccccc43)cn2C)cc1	-10.5%	-2.7%
CN(C)CC(C)(C)CN1c2ccccc2Sc2ccccc21	0.4%	-7.1%
CCOC(=O)c1c(C)[nH]c(C)c1S(=O)(=O)N1CCC(C(=O)NCc2cccc(OC)c2)CC1	1.9%	-6.6%
Cc1cc(C)cc(N2C(=O)CS(=O)(=O)C23C(=O)N(Cc2ccc(F)cc2)c2ccc(C)cc23)c1 (configuration not stated)	-4.6%	u
CC1CCc2sc(C(=O)Nc3nnc(SCc4ccc(F)cc4)s3)cc2C1 (configuration not stated)	-9.7%	10µM*
Cc1ccc(-n2nc3c(c2NC(=O)c2ccc4c(c2)OCO4)CS(=O)C3)cc1 (configuration not stated)	-2.7%	-4.8%
CCOc1cc(C2Sc3ccccc3NC3=C2C(=O)c2ccccc23)ccc1O (configuration not stated)	-6.3%	-4.9%
Cc1ccccc1CN1C(=O)C(O)(c2c[nH]c3ccccc23)c2cc(Cl)ccc21 (configuration not stated)	-12.9%	1.0%
CCN(CC)S(=O)(=O)c1ccc(N2CCCCC2)c(NC(=O)/C(C#N)=C/c2ccc(OC)cc2)c1	-6.7%	10µM*
COc1cccc(Nc2sc(C(=O)c3ccc(Cl)cc3)c(N)c2C(=O)NCc2ccc(C)cc2)c1	-0.2%	u
COc1ccccc1NC(=O)c1c(Nc2ccccc2C)sc(C(=O)Nc2cccc(Cl)c2)c1N	1.6%	3.16µM*
CC1=CC(C)(C)n2c(O)c(N=NC(N)=S)c3c(C)ccc1c32	u	20µM*
COC(=O)/C=c1/s/c(=C(/C#N)C(=O)NCc2ccccc2)n(-c2ccccc2)c1=O	1.2%	u
CCSc1nnc([C@H](Cc2ccccc2)NC(=O)OC(C)(C)C)o1	-8.2%	-3.7%
COc1cccc(/C=C/c2nc(C#N)c(NCCc3ccccc3)o2)c1	-9.3%	29.7%
Cc1ccc(N=Nc2c(N)[nH]n3c(=O)cc(-c4ccccc4)nc23)cc1	-6.2%	-20.3%
COc1ccc(NS(=O)(=O)c2ccc(O)c(C(=O)OCC(=O)Nc3ccc4c(c3)OCCO4)c2)cc1	-2.8%	7.94µM*
CCOc1cc(C(=O)NCc2ccc3c(c2)CCN3C(=O)CC)cc(OCC)c1OCC	-3.9%	u
COc1ccc(CNC(=O)c2ccc(NC(=O)N3CCSc4ncccc43)cc2)c(OC)c1	-9.2%	16.1%
Cc1ccc(S(=O)(=O)Nc2ccc(-c3nc4cc(NS(=O)(=O)c5ccc(C)cc5)ccc4o3)cc2)cc1	2.4%	7.94µM*
CCCSCCCNC(=O)c1sc2nc(C)cc(C)c2c1-n1cccc1	-6.2%	u
CC(=O)Nc1cccc(NC(=O)c2ccc([N+](=O)[O-])cc2Cl)c1	-1.6%	4.2%
SMILES	Cruzain inh Det	Cruzain inh noDet
CCc1nc2sc3ccccc3c(=O)c2c(=O)n1Cc1ccco1	-13.8%	-28.0%
CC(C)c1ccc(/C=C(\C#N)c2nc(-c3ccc(O)cc3)cs2)cc1	7.0%	u
Cc1cccc2cc(C#N)c(SCC(=O)NNC(=O)Cc3ccccc3)nc12	4.7%	25.1µM*
COc1ccc(Nc2cc(C(=O)NCc3ccccc3OC)c3ccccc3n2)cc1	-10.3%	10.6%
Cn1c(=O)c2sccc2n2c(CCC(=O)N3CCN(c4cccc(Cl)c4)CC3)nnc12	-2.7%	9.8%
COc1cccc(NC(=O)CSc2nc3c(oc4ccccc43)c(=O)n2Cc2ccco2)c1	-3.2%	8.6%
CCc1nc2cccnc2n1-c1ccc(CC(=O)Nc2ccccc2Cl)cc1	12.6µM*	1.2%
COc1ccc(-c2nn(-c3ccccc3)cc2/C=N/n2cnnc2)cc1OC	-7.7%	u
CSc1ccc(CCNC(=O)c2c(C)oc3ncn(C)c(=O)c23)cc1	-1.5%	8.0%
COc1ccc(COc2cc(-c3cccc(OC)c3)nc3ccc(N)cc23)cc1	0.1%	u
O=C(Nc1ccc(N2CCCC2)cc1)c1ccccc1F	-10.3%	20µM*
O=C(Nc1ccc(N2CCOCC2)cc1)c1cc2ccccc2o1	-0.1%	-18.4%
CN(C)S(=O)(=O)c1cc(NC(=O)[C@H](Cc2ccccc2)N2C(=O)c3ccccc3C2=O)ccc1Cl	-4.0%	20µM*
Cc1ccc(-c2nnc(Nc3cccc(Br)c3)c3ccccc23)cc1S(=O)(=O)N1CCCCC1	-3.0%	6.31µM*

Compound activity deposited in PubChem BioAssay by National Center for Advancing Translational Sciences (NCATS).
